Experimental findings from PubChem BioAssay (Tox21) are described below.

Inconclusive results are not listed. A call without a number means that no potency is given here. Active and inactive are the calls of the source. Calls come from the whole dose curve; as a rule, active = well fitted cell-killing curve with a large enough effect in the repeat runs; inconclusive = weak or mixed curves; inactive = no such curve, though single readings can be large or run the other way.
Potency is the fitted concentration of half-maximal effect.

This test can be described thus: qHTS assay to identify small molecule antagonists of the androgen receptor (AR) signaling pathway - cell viability counter screen (AID 743033; note: nearly all actives have a fitted effect of over 45% in size). The conditions noted are these: AR-bla HEK293 viability, CellTiter-Glo luminescence, 16 h; series mostly up to 58.5 µM. The source says: National Center for Advancing Translational Sciences [NCATS]
NIH Chemical Genomics Center [NCGC]
U.S. Environmental Protection Agency [EPA]
National Institutes of Environmental Health Sciences [NIEHS]
National Toxicology Program [NTP]
U.S. Food and Drug Administration [FDA]
Androgen receptor (AR), a nuclear hormone receptor, plays a critical role in AR-dependent prostate cancer and other androgen related diseases. Endocrine disrupting chemicals (EDCs) and their interactions with steroid hormone receptors like AR may cause disruption of normal endocrine function as well as interfere with metabolic homeostasis, reproduction, developmental and behavioral functions. To identify the compounds that inhibit AR signaling, GeneBLAzer AR-UAS-bla-GripTite cell line (Invitrogen, Carlsbad, CA, USA) containing a beta-lactamase reporter gene under control of an Upstream Activator Sequence (UAS) stably integrated into HEK293 cells was used to screen the Tox21 10K compound library. The cytotoxicity of the Tox21 compound library against the AR-bla cell line was tested in parallel by measuring the cell viability using CellTiter-Glo assay in the same wells.
Tox21 Assay Protocol Summary:
AR-bla cells were dispensed at 2,000 cells/5 uL of assay medium per well into black wall/clear-bottom 1536-well plates using a Multidrop Combi (ThermoFisher Scientific, Waltham, MA) dispenser. After the assay plates were incubated at a 37C and 5% CO2 for 4 hr, 23 nL of compounds dissolved in DMSO, positive controls or DMSO only was transferred to the assay plate by a Pintool station (Kalypsys, San Diego, CA), followed by addition of 1 uL of agonist (R1881) in culture medium using a Bioraptr Flying Reagent Dispenser (FRD) workstation (Beckman Coulter, Indianapolis, IN, USA). The plates were incubated at a 37C and 5% CO2 for 16 h. After 1 uL of LiveBLAzerTM B/G FRET substrate was added using a Bioraptr FRD, the plates were incubated at room temperature for 2 h and fluorescence intensity was measured by an Envision plate reader (PerkinElmer, Shelton, CT). For cell viability readout that measures cytotoxicity, 4 ul/well of CellTiter-Glo reagent was added into the assay plates using a Bioraptr FRD. After 30 min incubation at room temperature, the luminescence intensity in the plates was measured using a ViewLux (PerkinElmer) plate reader.
A general note: Quantitative high-throughput screening tests each substance at several concentrations.
Regarding `CNC(=O)OCC[N+](C)(C)C`, the Potency result was “inactive”.

Take `CN(C)CCCCCCN(C)C` (tested in a mixture with another compound): the Potency entry is “inactive”.

`CN1CCCC(=C(c2cccs2)c2cccs2)C1`: the Potency result was “inactive”.

For the compound `S=C(S)N1CCNCC1`, the Potency entry is “inactive”.

Regarding `CCN(CC)CCO[C@H]1CC[C@@]2(C)C(=CC[C@@H]3[C@@H]2CC[C@]2(C)C(=O)CC[C@@H]32)C1`, the Potency result is “inactive”.

With `OC(c1ccccc1)(c1ccccc1)C1CN2CCC1CC2` (stereo not given), the Potency result was “inactive”.

With `CN1C(=O)CC(=O)N(c2ccccc2)c2cc(Cl)ccc21`, the Potency entry was “inactive”.

Turning to `[H+].[H+].[Hg+2].[O-]B([O-])[O-].[c-]1ccccc1`, the Potency is 9.52 µM (active).

Regarding `C=CCN(C1=NCCN1)c1c(Cl)cccc1Cl`, the Potency result is “inactive”.

With `Oc1ccc2c3c1O[C@H]1[C@@H](O)CC[C@@]4(O)[C@@H](C2)N(CC2CCC2)CC[C@]314`, the Potency result is “inactive”.

As for `O[C@H]1[C@H]2[C@H](O)CCCN2C[C@H]1O`, the Potency entry was “inactive”.

Turning to `COc1ccc2c(c1)C13CCCC[C@@H]1C(C2)N(C)CC3` (stereo not given in full), the Potency result is “inactive”.

Consider `C[N+]1(C)[C@@H]2CC[C@H]1CC(OC(=O)c1c[nH]c3ccccc13)C2` (stereo not given in full), for which the Potency result is “inactive”.

As to `CC(=O)OCC(=O)[C@H]1CC[C@H]2[C@@H]3CC[C@H]4C[C@H](O)CC[C@]4(C)[C@H]3C(=O)C[C@]12C`, the Potency result is “inactive”.

On to `c1csc(C2(N3CCCCC3)CCCCC2)c1`, for which the Potency result was “inactive”.

As for `CN[C@@]1(c2ccccc2Cl)CCCCC1=O`, the Potency result was “inactive”.

For the compound `CCNC(C)Cc1cccc(C(F)(F)F)c1` (stereo not given), the Potency result was “inactive”.

`C#CC(C)(O)CC` (stereo not given): the Potency entry was “inactive”.

Regarding `C/C=C(\CC)C(=O)NC(N)=O`, the Potency entry is “inactive”.

Consider `CC(=O)Oc1ccc2c3c1O[C@H]1[C@@H](OC(C)=O)C=C[C@H]4[C@@H](C2)N(C)CC[C@@]341`, for which the Potency result was “inactive”.

Turning to `O=c1ccc2cc(O[C@@H]3O[C@H](CO)[C@@H](O)[C@H](O)[C@H]3O)c(O)cc2o1`, the Potency entry is “inactive”.

For the compound `O=C1CN(O)C(c2ccccc2)=c2cc(Cl)ccc2=N1`, the Potency entry is “inactive”.

`C[C@]12CC[C@H]3[C@@H](CCC4=CC(=O)CC[C@@]43C)[C@@H]1CC[C@H]2O`: the Potency result was “inactive”.

In the case of `CCOC(=O)C(O)(c1ccc(Cl)cc1)c1ccc(Cl)cc1`, the Potency was 7.84 µM (active).

Regarding `OC[C@@H](O)[C@H]1O[C@@H]2O[C@@H](C(Cl)(Cl)Cl)O[C@@H]2[C@H]1O`, the Potency result was “inactive”.

As to `Clc1ccc2c(c1)C(c1ccccc1)=NCc1nncn1-2`, the Potency entry is “inactive”.

On to `CN[C@H]1C[C@@H](N)[C@H](O)[C@@H](O[C@@H]2O[C@H](CO)[C@H](O)[C@@H]3OC4(O[C@H]23)O[C@H](C(N)CO)[C@H](O)[C@H](O)[C@H]4O)[C@@H]1O` (stereo not given in full), for which the Potency entry was “inactive”.

For the compound `C[N+]1(C)CCCCC1COC(=O)C(O)(c1ccccc1)c1ccccc1` (stereo not given), the Potency entry is “inactive”.

In the case of `c1cc2c(c(NC3=NCCN3)c1)CCCC2`, the Potency result is “inactive”.

`NC(=O)CN1CC(O)CC1=O` (stereo not given): the Potency result is “inactive”.

Consider `C[C@]12CC[C@H](O)C[C@H]1CC[C@@H]1[C@@H]2CC[C@]2(C)[C@@H](c3ccc(=O)oc3)C[C@H]3O[C@]132`, for which the Potency is 1.34 µM (active).

With `COC([CH2][Hg])CNC(=O)c1ccccc1OCC(=O)O` (stereo not given), the Potency result was “inactive”.

In the case of `CC1COC(Cn2cncn2)(c2ccc(Oc3ccc(Cl)cc3)cc2Cl)O1` (stereo not given), the Potency is 21.9 µM (active).

For `Cc1nnc2n1-c1ccc(Cl)cc1C(c1ccccc1Cl)=NC2`, the Potency result is “inactive”.

Consider `CC(C)CCC(=O)O[C@H]1CC[C@H]2[C@@H]3CCC4=CC(=O)CC[C@]4(C)[C@H]3CC[C@]12C`, for which the Potency result is “inactive”.

As to `CCOc1ccc2c3c1O[C@H]1[C@@H](O)C=C[C@H]4[C@@H](C2)N(C)CC[C@@]341`, the Potency result is “inactive”.

Turning to `CCCCNC(C)(C)[P+](=O)O`, the Potency result is “inactive”.

In the case of `c1ccc(C2(N3CCCC3)CCCCC2)cc1`, the Potency result is “inactive”.

As for `CCC(C)(S(=O)(=O)CC)S(=O)(=O)CC`, the Potency result is “inactive”.

On to `CC(N)Cc1ccc2c(c1)OCO2` (stereo not given), for which the Potency entry was “inactive”.
